High-throughput results deposited in PubChem by several laboratories.
EBV gp42 inh: blocks Epstein-Barr virus glycoprotein 42 binding. Q1HVG2. Fluorescence polarization binding assay, mP read-out. inhibition, % (tested at 21.74 µM). actives 0.42% (n = 220,000); in the data active = inhibition above about 50%
Target sequence (Q1HVG2 whole entry, looked up): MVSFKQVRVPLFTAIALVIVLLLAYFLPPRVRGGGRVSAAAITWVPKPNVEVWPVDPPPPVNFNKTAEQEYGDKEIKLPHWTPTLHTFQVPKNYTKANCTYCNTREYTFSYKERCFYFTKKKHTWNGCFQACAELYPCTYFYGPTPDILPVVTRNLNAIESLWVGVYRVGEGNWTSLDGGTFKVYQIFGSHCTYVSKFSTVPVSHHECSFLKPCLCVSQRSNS
MEX-5 binding: C. elegans MEX-5 TCR-2 RNA binding activity. Q9XUB2. MEX-5/FITC-TCR2 RNA binding, fluorescence polarization; stronger effect = lower value. activity score (negative = inhibition of binding), % at 10 µM. actives 0.38% (n = 300,000);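 active = inhibition past about -25% in most replicates, and total fluorescence under double the plate's negative control median, limit read from the data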
GLD-1 RNA inh: GLD-1-TGE RNA interaction inhibition (C. elegans). Q17339. actives 0.44% (n = 320,000). purified GLD-1 + fluorescein TGE RNA, fluorescence polarization. AID 2280. inhibition, % at 5.96 µM;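 active = percent inhibition above a per-plate cutoff, the plate mean of test compounds plus 3 SD, cut at about 30% in these data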
MCL1 BIM primary: MCL1-BIM-BH3 interaction inhibition (human) | actives 0.68% (n = 320,000) | inhibition, % at 10.9 µM | GST-MCL1 / FITC-Bim-BH3 fluorescence polarization | Q07820;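 active = inhibition above the mean inhibition of all tested compounds plus 3 SD, set per campaign, cut at about 40% in these data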;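 also: higher means more loss of mP so more displacement of Bim peptide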
BCLXL inh: blocks human Bcl-xL binding to Bim BH3 peptide. Q07817. GST-Bcl-xL / FITC-Bim BH3 peptide fluorescence polarization. inhibition, % at 10.9 µM. actives 0.7% (n = 320,000). AID 2129;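 active = inhibition above the mean of all tested compounds plus 3 SD, cutoff set per campaign, cut at about 30% in these data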;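 also: inhibitors lower millipolarization by displacing the labeled peptide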
Target sequence (Q07817 whole entry, looked up): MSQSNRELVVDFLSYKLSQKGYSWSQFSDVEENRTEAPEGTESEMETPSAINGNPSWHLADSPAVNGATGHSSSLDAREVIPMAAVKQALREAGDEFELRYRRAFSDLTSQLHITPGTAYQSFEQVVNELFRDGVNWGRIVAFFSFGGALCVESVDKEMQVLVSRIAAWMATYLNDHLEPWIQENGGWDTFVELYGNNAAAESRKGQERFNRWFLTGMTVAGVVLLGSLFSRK
E coli Lon inh: E. coli protease La inhibition; P0A9M0; AID 602123; actives 0.42% (n = 360,000); inhibition, % at 7.94 µM; purified E. coli Lon protease, fluorescence polarization; in the data active = inhibition above about 13%, passing the limit was not always enough
Each line names hits and unclear results; the compound was inactive in the other large screens. Hits are enriched below; roughly 1.5% of the tested compounds scored in any of these assays.

CCOC(=O)C1=NNC(C(=O)c2ccc(Cl)cc2)C1c1ccc(OC)cc1 (stereo not drawn)	EBV gp42 inh 82
COc1ccccc1N1CCN(S(=O)(=O)c2cn(C)c(=O)n(C)c2=O)CC1	BCLXL inh 47.0
COCCCn1c(=N)c(C(N)=S)cc2c(=O)n3cccc(C)c3nc21	BCLXL inh 34 (no result: EBV gp42 inh)
Cn1c(N=Nc2ccc(N3CCOCC3)cc2)[n+](C)c2ccccc21	MEX-5 binding -31.1 (no result: GLD-1 RNA inh, MCL1 BIM primary, BCLXL inh)
COc1ccc(C2Nc3ccccc3NC3=C2C(=O)CC(C)(C)C3)cc1OC (stereo not drawn)	none (no result: EBV gp42 inh)
O=C(O)c1ccccc1N/N=C/c1c(Sc2nnnn2-c2ccccc2)nc2ccccn2c1=O	MEX-5 binding -25.6
COc1ccc(S(=O)(=O)Nc2cc(Sc3ncn[nH]3)c(O)c3ccccc23)cc1	none (no result: MEX-5 binding, GLD-1 RNA inh, MCL1 BIM primary, BCLXL inh, E coli Lon inh)
COc1ccc(-c2c(C#N)c(N)nc3sc(C(=O)c4ccc(C)cc4)c(N)c23)cc1	EBV gp42 inh 75
O=C(CNS(=O)(=O)c1ccc([N+](=O)[O-])cc1)N/N=C/c1ccc(O)cc1O	MEX-5 binding -57 (no result: EBV gp42 inh)
Cc1ccccc1C(=O)N=c1ccn(-c2nc3ccccc3nc2NS(=O)(=O)c2ccc(F)cc2)cc1	MEX-5 binding inconclusive, BCLXL inh 34.2 (no result: EBV gp42 inh)
CC1=C(C(=O)N(C(C)C)C(C)C)CC(CC(=O)NCc2cccs2)C(=O)N1CCC1=CCCCC1 (stereo not drawn)	none (no result: EBV gp42 inh, MEX-5 binding, GLD-1 RNA inh, MCL1 BIM primary, BCLXL inh)
CCOC(=O)C1=C(O)/C(=C/c2cn(CC(=O)N3CCCC3)c3ccccc23)SC1=Nc1ccccc1	MEX-5 binding -46.5 (no result: GLD-1 RNA inh, MCL1 BIM primary, BCLXL inh)
NC(=O)c1c(NC(=O)CSc2nnc(-c3ccco3)n2-c2ccccc2)sc2c1CCC2	EBV gp42 inh 67.5
O=C(NC(NC(=S)Nc1ccc(Cl)cc1Cl)C(Cl)(Cl)Cl)c1cccc([N+](=O)[O-])c1 (stereo not drawn)	EBV gp42 inh 60
O=C(N/N=C/c1sc(N2CCOCC2)nc1-c1ccccc1)c1ccccc1F	none (no result: E coli Lon inh)
CCN(CC)S(=O)(=O)c1cc(NC(=O)CN2CCN(c3ccccn3)CC2)ccc1C	none
CCCCCn1c(=O)[nH]c2cc(C(=O)O)ccc2c1=O	none
CCCCNc1cc(Cl)nc(N)n1	BCLXL inh 30
Cc1cccn2c(=O)c3cc(C(N)=S)c(=N)n(CCCN4CCOCC4)c3nc12	BCLXL inh 33
Cn1ncc(Cl)c1C(=O)Nc1cccc(Cl)c1	none
O=C1c2cccc3cccc(c23)C(=O)N1CCN1CCN(CC(O)COCc2ccc(Cl)cc2)CC1 (stereo not drawn)	none
CC1CCCCC12NC(=O)N(Cn1nnc3ccccc3c1=O)C2=O (stereo not drawn)	GLD-1 RNA inh 31.1
O=C1Cc2ccccc2C(=O)N1Cc1cccc(Cl)c1	none (no result: EBV gp42 inh, GLD-1 RNA inh, MCL1 BIM primary, BCLXL inh)
O=C(CNC(=O)c1cccs1)N/N=C/c1ccc(O)cc1O	none
CCOc1ccc(N2C(=O)C3C(c4ccccc4)=NN(c4ccccc4)C3C2=O)cc1 (stereo not drawn)	none
Cc1oc2c(CN3CCCC(C)C3)c(O)ccc2c(=O)c1-c1ccccc1 (stereo not drawn)	none (no result: EBV gp42 inh)
COCCOC(=O)C1=C(C)NC(=O)NC1c1c(Cl)nc2c(C)cccn2c1=O (stereo not drawn)	BCLXL inh 32 (no result: E coli Lon inh)
COc1ccccc1C(=O)C1CCCN(C(=O)CCn2cnnn2)C1 (stereo not drawn)	none
COc1cc(C(F)(F)F)nc2ccc(C#CCOC(=O)Nc3ccccc3)cc12	BCLXL inh 36
CCCCCOc1ccc(C(=O)CCC(=O)NC(C)c2ccc(S(N)(=O)=O)cc2)cc1 (stereo not drawn)	none (no result: EBV gp42 inh, MEX-5 binding, MCL1 BIM primary, BCLXL inh)
COc1ccccc1/C=C/C=C1\Oc2c(ccc(O)c2CN2CCN(CCO)CC2)C1=O	MEX-5 binding inconclusive, BCLXL inh 40.5
CC(C)CC(=O)NC(c1cccs1)c1ccc2cccnc2c1O (stereo not drawn)	none
COc1ccc(NS(=O)(=O)c2ccc(OC)c(N(C)S(=O)(=O)c3ccc(Cl)cc3)c2)cc1	none
CC(=O)Oc1ccc2c(c1)OC(c1ccccc1)CC21CC(C)(C)NC(=S)N1 (stereo not drawn)	none
CCn1c(CSc2nnc(-c3ccncc3)n2CCOC)nc2cc(C(=O)O)ccc21	none
C=CCn1c(OCc2ccccc2)n[nH]c1=S	none (no result: EBV gp42 inh)
CC(NC(=O)c1ccccc1)C(=O)OCC(=O)c1ccc(Br)cc1 (stereo not drawn)	BCLXL inh 169 (no result: EBV gp42 inh)
CCOC(=O)CN(C(=O)CSc1nnc(CNc2ccc(F)cc2)n1C)c1ccccc1	GLD-1 RNA inh 45
NC(=O)N/N=C/C=C/c1ccc(F)cc1	none
CCc1nn(CC(=O)NCCC2=CCCCC2)c(=O)c2cc3cc(F)ccc3n12	none (no result: EBV gp42 inh)
O=Cc1c(Sc2ccccc2)nc2ccccn2c1=O	none
Cc1cc(Nc2ccc(O)cc2)ccc1N	MCL1 BIM primary 41, BCLXL inh 36 (no result: EBV gp42 inh, MEX-5 binding, E coli Lon inh)
O=C(CN1CCCc2ccccc21)NCc1ccc2c(c1)OCO2	MCL1 BIM primary 52, BCLXL inh 47
C/C(=N\NC(=O)c1nnn(-c2nonc2N)c1-c1cccs1)c1cccc(O)c1	MEX-5 binding -63.0 (no result: EBV gp42 inh)
CCCCCCc1ccc(N2C[C@H](C)[C@@H](CC(=O)NCc3ccccc3)C2=O)cc1	GLD-1 RNA inh 41 (no result: EBV gp42 inh)
COc1ccc(C2C=C(c3cccs3)Nc3nc(CCCO)nn32)cc1 (stereo not drawn)	EBV gp42 inh 151, GLD-1 RNA inh 144, MCL1 BIM primary active, BCLXL inh 176 (no result: MEX-5 binding, E coli Lon inh)
O=C(c1cccs1)[C@@H]1[C@@H]2C(=O)N(Cc3ccc4c(c3)OCO4)C(=O)[C@@H]2C2c3ccccc3C=CN21 (stereo partly drawn)	GLD-1 RNA inh 39, MCL1 BIM primary 43, BCLXL inh 48 (no result: E coli Lon inh)
Cc1[nH]c(=O)[nH]c(=O)c1S(=O)(=O)N1CCCC(C(=O)NCCC2=CCCCC2)C1 (stereo not drawn)	none
COc1ccccc1N1N=C(C(=O)c2ccccc2)C2C(=O)N(c3ccc(Br)cc3)C(=O)C21 (stereo not drawn)	MEX-5 binding inconclusive
O=C(NN1C(=O)/C(=C/C=C/c2ccccc2)SC1=S)c1ccncc1	none
Cc1cccn2c(=O)c3cc(C(=O)NCCc4ccccc4)c(=N)n(Cc4ccco4)c3nc12	none (no result: EBV gp42 inh)
COc1ccc(OC)c(N(CC(=O)NCc2ccccn2)S(C)(=O)=O)c1	E coli Lon inh 31.0
CN1C(C)(C)CC(NC(=O)c2ccco2)CC1(C)C	none (no result: EBV gp42 inh)
Cc1ccc(N=Cc2sc(O)c3ccccc23)c(C)c1	MEX-5 binding -31
Nc1nc(=S)c2ncn([C@@H]3O[C@H](CO)[C@@H](O)[C@H]3O)c2[nH]1	none (no result: EBV gp42 inh, MEX-5 binding)
COc1cc(/C=C(/C#N)c2nc(-c3cc4ccccc4oc3=O)cs2)cc([N+](=O)[O-])c1O	EBV gp42 inh 64 (no result: MEX-5 binding, GLD-1 RNA inh, MCL1 BIM primary, BCLXL inh, E coli Lon inh)
Cc1nc2ccccc2c2c(N)c3ccccc3n12	BCLXL inh 35.3
COc1cc(/C=C2\SC(=O)N(c3ccc(Cl)cc3)C2=O)cc([N+](=O)[O-])c1O	EBV gp42 inh 100 (no result: MEX-5 binding, GLD-1 RNA inh, MCL1 BIM primary, BCLXL inh)
Cn1ncc(N=Cc2c(O)ccc3ccccc23)c1C(=O)Nc1cccc(Cl)c1	MCL1 BIM primary 46, BCLXL inh 31
Cc1ccc2nc3c(cc(C(=O)NCCN4CCOCC4)c(=N)n3CCCN3CCOCC3)c(=O)n2c1	none (no result: EBV gp42 inh)
CN1CCC(=C2c3ccccc3C(O)c3ccccc32)CC1 (stereo not drawn)	none
CCCCC1=CC2=CC(=O)C(C)(OC(=O)CC)C(=O)C2=CN1C(CO)CO (stereo not drawn)	none
CC1CN(c2nc3ccccc3nc2C(C#N)C(=O)NCc2ccc3c(c2)OCO3)CC(C)O1 (stereo not drawn)	EBV gp42 inh 70.7
Oc1c(N=Nc2ccc(F)cc2)ccc2ccccc12	none (no result: EBV gp42 inh)
Cc1c(Cl)cccc1NS(=O)(=O)c1cccc2nsnc12	none (no result: EBV gp42 inh)
CN(CC(=O)Nc1ccccc1C(=O)NC1CC1)Cc1ccc(Cl)s1	none (no result: EBV gp42 inh, MEX-5 binding)
